High-throughput results (PubChem BioAssay)
PfM18AAP inh-1: blocks P. falciparum M18 aspartyl aminopeptidase; recombinant PfM18AAP, H-Glu-NHMec fluorogenic cleavage; inhibition, % at 7.35 µM; 290,000 compounds, 1.2% hits; AID 1822;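 active = inhibition above the campaign mean inhibition over all tested compounds plus 3 SD, cut at about 28% in these data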
ABHD5 PLIN5 PPI: blocks binding of human ABHD5 to perilipin-5; Q00G26+Q8WTS1; Split G. princeps luciferase complementation, luminescence, 4 h; inhibition, % at 4 µM; 360,000 compounds, 0.78% hits; AID 602281;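 active = inhibition above the mean inhibition across every tested compound plus 3 SD, cut at about 22% in these data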
Platelet DG rel: platelet dense granule release activity; human platelet-rich plasma, SFLLRN dense granule ATP release, luminescence; inhibition, %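 (compounds screened at 7.5 µM in platelet-rich plasma)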; 300,000 compounds, 0.22% hits; AID 1663;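 active = mean replicate score, as percent of positive control, at or above 50; inconclusive = mean below 50 but at least one replicate at or above 50; inactive = mean and every replicate below 50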
Rce1 inhib: blocks yeast Ras-converting enzyme. Q03530. yeast membranes, quenched prenylated peptide cleavage fluorescence. calls only. 290,000 compounds, 0.27% hits;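 active = fall in fluorescence gain of 50% or more versus controls, with final raw signal at or below 3038400; inconclusive = same 50% fall but final raw signal above 3038400; inactive = fall in fluorescence gain under 50%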
Exocytosis inh: blocks lytic granule exocytosis; TALL-104 LAMP-1 surface exposure, flow cytometry; cells stimulated with thapsigargin and PMA; inhibition, % at 10 µM; 360,000 compounds, 0.66% hits; AID 651702;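 active = inhibition above about 55%, limit read from the data; inconclusive = no clear call, values can overlap the other calls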
PfM18AAP inh-2: PfM18AAP inhibition, confirmation; shares compounds with PfM18AAP inh-1; recombinant PfM18AAP, H-Glu-NHMec fluorogenic cleavage; inhibition, % at 7.35 µM; 2,400 compounds, 28% hits; AID 2170;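 active = mean inhibition over replicate wells above the hit cutoff set for the earlier primary screen, cut at about 29% in these data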
CTSL1 counter: Cathepsin L (human) inhibition, confirmation. 2,400 tested, under 10 active. inhibition, % at 5.96 µM. AID 2178. purified cathepsin L1, Z-Leu-Arg-MCA fluorescence. shares compounds with PfM18AAP inh-1;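 active = average inhibition across replicates above the hit cutoff set in the earlier primary screen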
Target sequence (P07711 whole entry, looked up): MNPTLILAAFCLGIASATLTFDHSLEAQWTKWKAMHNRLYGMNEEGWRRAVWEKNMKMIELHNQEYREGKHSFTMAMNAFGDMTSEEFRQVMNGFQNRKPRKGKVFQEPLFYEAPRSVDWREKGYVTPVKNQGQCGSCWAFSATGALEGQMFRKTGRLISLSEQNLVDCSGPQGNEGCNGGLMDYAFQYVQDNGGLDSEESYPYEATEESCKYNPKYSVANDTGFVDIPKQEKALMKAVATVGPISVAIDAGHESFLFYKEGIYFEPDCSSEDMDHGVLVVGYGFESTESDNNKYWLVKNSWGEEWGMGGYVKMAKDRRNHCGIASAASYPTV
A number is an active result; – = inactive; ? = inconclusive; · = no result given. Compounds with a hit are over-represented: about 2.6% of the library has one in this group of screens.

SMILES	PfM18AAP inh-1	ABHD5 PLIN5 PPI	Platelet DG rel	Rce1 inhib	Exocytosis inh	PfM18AAP inh-2	CTSL1 counter
C[C@H](NC(=O)C1CCC(CNC(=O)[C@@H]2CCCN2C(=O)OC(C)(C)C)CC1)C(=O)O (some centres not stated)	–	–	–	–	–	·	·
CC(C)CNc1c(N)n(CC(C)C)c(=O)[nH]c1=O	–	–	·	·	–	·	·
C=CCc1c(C)[nH]c2c(OC)cccc2c1=S	38.5	–	–	–	–	–	–
CCOC(=O)c1c(NC(=O)C2CCCO2)sc(C(=O)OC(C)(C)C)c1C (configuration not stated)	35	–	–	–	–	–	–
S=c1[nH]nc(COc2ccccc2)n1/N=C/c1ccccc1Br	34.6	–	–	–	–	–	–
COC(=O)c1ccccc1NCc1cc(=O)oc2cc(O)c(O)cc12	34.0	–	–	–	–	–	–
CSc1ccccc1NC(=O)CN(C)C(=O)Cc1c[nH]c2ccccc12	·	–	–	·	–	·	·
O=C(Nn1cnnc1)c1ccc(Cl)c([N+](=O)[O-])c1	44.3	–	–	–	–	43.8	–
O=c1cc(CN2CCOCC2)c2ccc(O)c(O)c2o1	35.7	–	–	–	–	–	–
O=C(CCl)Nc1cccc2ncccc12	–	–	–	–	–	·	·
O=C(CNS(=O)(=O)c1ccccc1)Nc1ccc(F)cc1F	–	–	–	–	–	·	·
COc1ccc(-c2noc(CNC(=O)c3ccc4c(c3)OCO4)n2)cc1	–	–	–	–	–	·	·
CS/C(N)=N/N=C/c1ccc([N+](=O)[O-])cc1	–	–	–	–	–	·	·
COC(=O)c1ccc(/C=C/C(=O)c2cccc(OC)c2)cc1	–	–	–	–	–	·	·
CCOC(=O)N/N=C\c1ccc(OC(=O)c2ccc3c(c2)OCO3)cc1	–	–	–	–	–	·	·
CNC(=S)NNc1nc(N2CCOCC2)nc(N2CCOCC2)n1	41.0	–	–	–	–	–	–
C[C@H]1O[C@H](O[C@H]2[C@H](O[C@@H]3CC[C@@]4(C)C(CC[C@]5(C)C4CC=C4[C@@H]6CC(C)(C)CC[C@]6(C(=O)O[C@@H]6O[C@H](CO)[C@@H](O)[C@H](O)[C@H]6O)CC[C@]45C)C3(C)C)O[C@H](C(=O)O)[C@@H](O)[C@@H]2O)[C@@H](O)[C@@H](O)[C@@H]1O (some centres not stated)	·	–	·	·	–	·	·
Cn1c(=O)c(C(=O)COc2ccc(F)cc2Cl)c(N)n(Cc2ccccc2)c1=O	–	–	–	–	–	·	·
CCOC(=O)c1cc(S(=O)(=O)NCCc2ccccc2)cn1C	–	–	–	–	–	·	·
O=C(O)c1cccc(NC(=S)N/N=C/c2cccc(O)c2)c1	49.8	–	–	–	–	–	–
COc1ccc(N2CCN(CC(=O)c3ccc(O)cc3O)CC2)cc1	37	–	?	–	–	–	–
COCCCNC(=S)NNC(=O)c1ccccc1Br	–	–	–	–	–	·	·
COc1ccc(F)cc1-c1cc(C(=O)NCc2cccc(C(F)(F)F)c2)[nH]n1	·	–	·	·	–	·	·
COc1ccc(-c2cc(C(=O)N3CCN(c4ccccc4)CC3)c3ccccc3n2)cc1OC	–	–	–	–	–	·	·
Nc1nc(Nc2cccc(Cl)c2)n[nH]1	42.7	–	–	–	–	–	–
SMILES	PfM18AAP inh-1	ABHD5 PLIN5 PPI	Platelet DG rel	Rce1 inhib	Exocytosis inh	PfM18AAP inh-2	CTSL1 counter
COc1ccc(C)cc1NC(=O)NNC(=O)c1ccoc1C	46.6	–	–	–	–	–	–
CN(C)S(=O)(=O)c1ccc(NC(=O)Cn2c(-c3ccccc3)noc2=O)cc1	–	–	–	–	–	·	·
O=C(Nc1ccc(Cl)cc1)Nc1ccccc1Sc1ncc([N+](=O)[O-])s1	–	–	–	–	–	·	·
CCc1noc(C)c1C(=O)OCC(=O)N(CC)c1c(N)n(Cc2ccccc2)c(=O)[nH]c1=O	·	–	–	–	–	·	·
COc1cccc(/C=N/c2nc3ccccc3[nH]2)c1O	–	–	–	–	–	·	·
CCN1/C(=C/C=C/C=C/C=C/c2sc3ccccc3[n+]2CC)Sc2ccccc21	39.8	–	–	–	–	–	–
Cc1c(O)ccc2c(CN3CCN(Cc4ccccc4)CC3)cc(=O)oc12	–	–	–	–	–	·	·
O=C(Nn1cnnc1)c1cccc(S(=O)(=O)N2CCOCC2)c1	38.2	–	–	–	–	32.9	–
Cc1ccc(-n2c(N)c(C(N)=O)sc2=S)c(C)c1	39.1	–	–	–	–	–	–
COc1ccccc1C1=Nn2c(nnc2C2CCCCC2)SC1	–	–	·	·	–	·	·
Cc1ccc(NC(=S)NNc2ccc([N+](=O)[O-])cc2S(=O)(=O)Nc2ccccc2C(=O)O)cc1C	59.0	–	–	–	–	–	–
N#Cc1c(/N=C/C=C/c2ccccc2)sc2c1CCCC2	34.9	–	–	–	–	–	–
C=CCNC(=S)NNc1nc(Nc2ccccc2)nc(N2CCCCC2)n1	–	–	–	–	–	·	·
NNc1nc(-c2ccccc2Cl)nc2ccccc12	44.9	–	–	–	–	–	–
CCNC(=S)NNc1nc(N2CCOCC2)nc(N2CCOCC2)n1	46.7	–	–	–	–	29.5	–
CCOC(=O)C1=C(C)N=c2s/c(=C\c3ccncc3)c(=O)n2C1c1ccc2c(c1)OCO2 (configuration not stated)	–	–	–	–	–	·	·
O=C(NN=C1CCC(=NNC(=O)c2ccccn2)CC1)c1ccccn1	32	–	·	·	–	–	–
O=C(CN1CCc2cc3c(cc2C1)OCCCO3)Nc1cccc([N+](=O)[O-])c1	35	–	–	–	–	–	–
CCC(C)c1ccccc1OCCOCCN1CCCC1 (configuration not stated)	–	–	–	–	–	·	·
COc1ccc(OC)c(NC(=O)Nc2cc(NC(=O)Nc3cc(OC)ccc3OC)c(C)nc2C)c1	–	–	–	–	–	·	·
CC(C(=O)Nc1ncn[nH]1)N1C(=O)c2ccccc2C1=O (configuration not stated)	50.6	–	–	–	–	51.5	–
CC(Sc1ccc(S(=O)(=O)N2CCOCC2)cc1[N+](=O)[O-])C(=O)O (configuration not stated)	33.0	–	–	–	–	–	–
